# An excerpt weighted towards active compounds, which were near 7.2% of everything screened.
# Lassa entry inh: inhibitors of Lassa virus binding or cell entry; Lassa virus pseudotype entry inhibition, cell reporter; 1.2% of 300,000 active; Potency, µM (top dose mostly 37.9 µM), inactives show at the highest dose activity change, negative = inhibition, usual class: inhibitors; calls by dose curve; tested in HEK293 cells; note: nearly all actives have a fitted effect of over 50% in size
# RE007 growth inh: less growth of the S. pombe RE007 Vpr strain. S. pombe RE007 Vpr strain, BacTiter-Glo ATP luminescence, 24 h. Potency, µM (highest dose often 92.2 µM), for the others: top-dose activity change, negative = less growth, actives largely listed as inhibitors. 0.21% of 360,000 active. AID 651644; active = well fitted falling curve with a large enough effect; inconclusive = small, poorly fitted or top-dose-only effect; inactive = no such curve, though single readings can be large or run the other way; note: nearly all actives have a fitted effect of over 50% in size
#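 Fission yeast strain RE007, carrying one chromosomally integrated HIV-1 vpr copy, was seeded at OD 0.01 in PMG+AL medium with 23 nL pinned compound. After 24 h at 30 °C and 99% humidity, viability was read by BacTiter-Glo luminescence.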
# MARV entry inh: Marburg virus entry inhibition. 1.8% of 300,000 active. AID 540276. Marburg virus pseudotyped entry inhibition, cell reporter. Potency, µM (titrated, usually from 37.8 µM), without a hit: at the highest dose activity change, negative = inhibition, actives largely listed as inhibitors; calls by dose curve; tested in HEK293 cells
# FMDV inh: blocks foot and mouth disease virus; FMDV antiviral cell-based qHTS; Potency, µM (titrated, usually from 57.9 µM), for the others: at the highest dose activity change, negative = inhibition, hits mostly inhibitors; 1.2% of 410,000 active; AID 1159524; calls by dose curve; tested in HEK293T cells; note: read-out not given here; nearly all actives have a fitted effect of over 45% in size
# Sm TGR block: S. mansoni TGR enzyme inhibition | Q962Y6 | purified TGR, DTNB reduction, TNB absorbance 405 nm | Potency, µM (series often up to 114 µM), for the others: at the top dose activity change, negative = inhibition, hits mostly inhibitors | 3% of 360,000 active | AID 485364; note: nearly all actives have a fitted effect of over 60% in size
#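 TGR 20 nM + NADPH 100 uM (dispensed conc.), cpd preinc 15 min RT; start with NADPH (500 uM addition) then DTNB (15 mM addition). Kinetic TNB absorbance, 405 nm filter. Four-parameter Hill fit across titration.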
# HCV inh: blocks hepatitis C virus; 3.4% of 340,000 active; Huh7.5.1 HCVcc-Cre infection, luciferase reporter, 44 h; Potency, µM (doses to about 41.8 µM), without a hit: at the highest dose activity change, negative = inhibition, usual class: inhibitors
#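 Whole-lifecycle infectious HCVcc-Cre system; cells 1,000/well, compound then virus (~0.5 moi) added 4 h after plating, 44 h culture. Luciferase read 15 sec following 15 min substrate incubation, room temp.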
# The depositor's hits bear a star; ? = inconclusive; . = no result given; [ ] = another dose, or the depositor's remark. Unless noted, calls come from the whole dose curve; as a rule, active = well fitted curve in the direction sought with a large enough effect; inconclusive = small, poorly fitted or top-dose-only effect, or another doubt; inactive = no such curve, though single readings can be large; an effect the other way counts as inactive or inconclusive. % is set by controls: 0 for no effect and ±100 for the full control effect; potency is the fitted concentration of half-maximal effect.
SMILES,Lassa entry inh,RE007 growth inh,MARV entry inh,FMDV inh,Sm TGR block,HCV inh
O=C(OC(C(=O)NCc1cccs1)c1ccccc1Cl)c1ccco1 (configuration not stated),3%,2%,-5%,.,45µM*,14%
OCC1(CCCc2ccccc2)CCN(Cc2cnc(N3CCOCC3)s2)CC1,11µM*,-4%,?,?,-11%,?
Cc1ccc(Oc2ccccc2NC(=O)CSCC(=O)Nc2cc(C)on2)cc1,?,18%,13µM*,?,4%,?
O=C(CCNS(=O)(=O)c1ccc2c(c1)CCCC(=O)N2)NCc1ccccc1Cl,-6%[46.1 µM],.,.,-15%,14%,.
O=C(Cc1ccc(Cl)cc1Cl)Nc1cccc(S(=O)(=O)Nc2ccccc2F)c1,7.3µM*,-25%,?,-8%,-9%,-11%
Cc1ccc(Nc2cc(C(=O)NCCCN3CCOCC3)c3ccccc3n2)cc1C,.,5%,.,-4%,-7%,22µM*
COC(=O)C1=C(C)N(Cc2ccccc2)C(=NCC(C)C)NC1c1ccc(Br)cc1 (configuration not stated),.,.,5%[14.2 µM],.,.,.
O=c1[nH]c(=S)n(C2CC2)c(O)c1/C=N/Nc1cccc2ccccc12,-3%,-22%,-1%,-11%,35µM*,-2%
N#Cc1ccccc1Cn1c(=O)n(CCCC(=O)NCc2ccc3c(c2)OCO3)c(=O)c2sccc21,-8%[46.1 µM],.,8%[46.1 µM],-9%,-6%,.
Cc1cccc(Cn2c(SCc3ccc(C(=O)NCc4ccccc4)cc3)nc3cccnc32)c1,?,.,.,-27%,1%,.
COc1nnc(-c2ccc(N3CCCCC3)c(NC(=O)c3ccccc3)c2)c2ccccc12,24%[46.1 µM],.,?,8.9µM*,6%,.
Cc1cc(Cl)c2oc(C(=O)NC3CCC(O)CC3)c(C)c2c1 (configuration not stated),.,-7%,.,55%,-22%,14µM*
O=c1c(-c2ccc(Cl)cc2)nc2cnc(N3CCOCC3)nc2n1CCc1ccccc1,.,.,.,-15%,.,.
CCn1ncc(CN2CCCC(C(=O)Nc3cccc(-c4cc5ccccc5[nH]4)c3)C2)c1C (configuration not stated),13µM*,8%,?,?,8%,?
O=C(NC(=S)N1CCCc2ccccc21)c1ccco1,3%,13%,7%[46.1 µM],2%,28µM*,4%
O=S(=O)(NCC(c1ccco1)N1CCOCC1)c1ccc(F)cc1 (configuration not stated),-11%[46.1 µM],.,.,2%,0%,.
Cc1ccc(NC(=O)CSc2nnc(COc3ccc(Cl)cc3)o2)cc1,-26%[46.1 µM],.,-25%[46.1 µM],-1%,-9%,.
CC(C)(C)NC(=O)C(c1ccc(O)cc1)N(C(=O)Cn1nnc(-c2ccc(F)cc2)n1)c1ccccc1F (configuration not stated),.,-12%,.,-1%,.,4.5µM*
CC1CCN(CC(=O)c2cccc(C(F)(F)F)c2)CC1,.,-7%,.,2%,35µM*,7%
CC1CCN(CCCNC(=O)c2ccc(Cn3c(=S)[nH]c4ccc(Br)cc4c3=O)cc2)CC1,.,.,.,.,-5%,.
COc1cc(/C=C(\C#N)C(=O)NC2CCCCC2C)ccc1OS(=O)(=O)c1ccc(C)cc1 (configuration not stated),?,4%,-4%,25µM*,3%,-24%
O=C1c2cc(S(=O)(=O)NCCO)ccc2-c2ccc(S(=O)(=O)NCCO)cc21,24%,-12%,0%[46.1 µM],-8%,7%,1%
O=C(NC1CC(=O)N(c2ccc(Cl)cc2)C1)c1cc2ccccc2o1 (configuration not stated),-22%[46.1 µM],.,.,-13%,8%,.
COc1ccc(CNC(C)C2COc3ccccc3O2)c(OC)c1 (configuration not stated),2%,-25%,11µM*,-23%,9%,-6%
Cc1cccc(/C(N)=N/OC(=O)c2ccco2)c1,?,?,?,0%,4%,-1%
SMILES,Lassa entry inh,RE007 growth inh,MARV entry inh,FMDV inh,Sm TGR block,HCV inh
CN(C)c1ccc(/C=N/NC(=O)C2COc3ccccc3O2)o1 (configuration not stated),6%,2%,?,16%,16µM*,35%
CC(C)(C)c1nn2cnnc2n(/N=C/c2cccc3ccccc23)c1=O,0%,-2%,15%,28µM*,4%,30%
O=C(/C(=C/c1ccncc1)n1ccnc1)c1ccc(Cl)cc1Cl,.,-2%,.,22µM*,-29%,2%
Cc1cccc(NS(=O)(=O)c2ccc(C(=O)NCC3(N4CCCCC4)CCCCC3)cc2)c1C,?,5%,11µM*,1%,6%,?
OCCCc1ccc(O)c(O)c1,.,-3%,.,-23%,3.5µM*,-11%
O=c1[nH]c(SCCOc2cccc3ccccc23)nc2ccccc12,?,-21%,2.8µM*,0%,-22%,5%
O=C(C1=C(O)C(=O)N(CCCN2CCOCC2)C1c1ccc(Cl)cc1)c1cc2ccccc2o1 (configuration not stated),.,-10%,.,-20%,?,22%
O=[N+]([O-])c1cc([As](=O)(O)c2ccc(O)c([N+](=O)[O-])c2)ccc1O,-1%[46.1 µM],5%,?,14%,14µM*,17%
O=C(Nc1ccccc1C(F)(F)F)N1CCC2(CC1)Oc1ccccc1C(=O)N2Cc1ccccc1F,.,.,?,-18%,-1%,.
O=C1NC(=Nc2ccccc2)S/C1=C\c1cccn1-c1ccccc1,?,8%,?,0%,-17%,2.8µM*
Cc1ccc(C(=O)OCC(=O)N2CCOCC2)cc1,9%,6%,8%[46.1 µM],32%,-1%,7%
O=C(NCCN1CCC(n2c(=O)[nH]c3ccccc32)CC1)c1ccc(F)c(C(F)(F)F)c1,.,2%,.,-28%,.,.
CC1CCN(CC(O)COCCOc2ccc(Br)cc2)CC1 (configuration not stated),15%,-13%,8%,18%,-6%,?
COc1ccccc1CCNC(=O)C(=O)NCC(c1cccs1)S(=O)(=O)c1cccs1 (configuration not stated),-37%[46.1 µM],.,.,?,?,.
COc1ccc2ccccc2c1/C=N\NC(=O)c1ccc(C)s1,7%[46.1 µM],9%,-21%[46.1 µM],0%,2%,10µM*
CCc1ccc(-c2cc(C)no2)cc1S(=O)(=O)N1CCOc2ccccc21,?,-16%,?,?,-1%,11µM*

# Bioassay records deposited in PubChem by National Center for Advancing Translational Sciences (NCATS).
